Compounds with a hit are over-represented: about 4.6% of the library has one in this group of screens.
D1 agonist – Allosteric Agonists of the Human D1 Dopamine Receptor: qHTS. activation, % at 2 µM. D(1A) dopamine receptor (Homo sapiens), P21728. actives 1% (n = 360,000). HEK293 T-REx D1 cells, calcium flux, agonist mode
Target sequence (P21728 whole entry, looked up): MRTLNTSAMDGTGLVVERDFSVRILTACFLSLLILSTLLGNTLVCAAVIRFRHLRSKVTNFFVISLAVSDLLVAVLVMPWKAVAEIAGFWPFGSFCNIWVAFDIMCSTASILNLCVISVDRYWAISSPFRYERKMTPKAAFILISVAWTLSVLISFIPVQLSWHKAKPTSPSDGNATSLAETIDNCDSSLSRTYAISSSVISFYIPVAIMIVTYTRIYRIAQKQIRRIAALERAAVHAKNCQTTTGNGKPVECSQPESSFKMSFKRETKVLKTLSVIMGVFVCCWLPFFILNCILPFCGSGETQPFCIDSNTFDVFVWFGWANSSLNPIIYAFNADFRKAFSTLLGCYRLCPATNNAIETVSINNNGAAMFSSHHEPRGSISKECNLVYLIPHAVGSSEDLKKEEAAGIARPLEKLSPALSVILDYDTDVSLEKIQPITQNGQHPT
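Tetracycline-induced HEK293 TREx D1 cells, force-coupled to calcium signalling, were dye-loaded with a no-wash calcium kit. Compound was pin-added after a 10 s baseline. Fluorescence was read kinetically at 1 cycle/s for 180 s, with calcium rises flagged as agonism.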
D1 antag – Antagonist of Human D 1 Dopamine Receptor: qHTS. actives 3.2% (n = 360,000). HEK293 TREx D1 cells, calcium flux, dopamine EC80; active compounds read low. activity change, negative = inhibition, % at 10 µM. D(1A) dopamine receptor (Homo sapiens), P21728; in the data active = activity change below about -30%
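Compound effects on dopamine-evoked calcium signalling were measured in tetracycline-induced HEK293 Trex D1 cells. Dopamine at EC80 followed a 180 s compound pre-read, and fluorescence was tracked kinetically for 180 s more.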
TRHR enhancer – qHTS for Small Molecule Agonists and Allosteric Enhancers of Human TRH Receptor: Primary Screen for Enhancers | TRHR cells, fluo-8 calcium fluorescence, EC20 TRH enhancement | Thyrotropin-releasing hormone receptor (Homo sapiens), P34981 | enhancement, % at 2 µM | actives 0.66% (n = 360,000); in the data active = enhancement above about 30%
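TRHR-expressing cells loaded with fluo-8 calcium dye were read kinetically (ex 480/em 530) during compound addition, then stimulated with an EC20 of TRH (10 nM final). Enhancement of the Gq-mediated intracellular calcium response was scored.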
D1 PAM – Potentiators of Human D1 Dopamine Receptor: qHTS; D(1A) dopamine receptor (Homo sapiens), P21728; HEK293 TREx D1 cells, calcium flux, dopamine EC20 potentiation; potentiation, % at 10 µM; actives 0.036% (n = 360,000); in the data active = potentiation above about 30%
TRHR ag – qHTS for Small Molecule Agonists and Allosteric Enhancers of Human TRH Receptor: Primary Screen for Agonists; Thyrotropin-releasing hormone receptor (Homo sapiens), P34981; TRHR cells, calcium flux fluo-8, FDSS agonist mode; activation, % at 2 µM; actives 0.18% (n = 360,000); AID 493084, 2011
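TRHR-expressing cells, plated overnight in medium with 10% serum, were loaded with fluo-8 calcium dye at room temperature. After a 10 s baseline, library compound was pin-added and calcium release was recorded kinetically (ex 480/em 530) as agonist response.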
Of the large screens only hits and unclear results are named; the others gave an inactive call. Rule as the data show it, unless noted: active = activation above about 30%; inactive = the rest.

CCCNC(=S)Nc1cccc(C(F)(F)F)c1	none
CC1(C)CC(=O)c2c(Cc3ccccc3)noc2C1	TRHR enhancer 32
CCOc1ccc(CNC(=O)Cn2c(=O)c3cccn3c3ccc(F)cc32)cc1OC	none
O=C(Nc1ccc(OC(F)F)cc1)Nc1cccc(C(F)(F)F)c1	D1 antag -38
COc1cc(S(=O)(=O)N2CCC(O)(c3cccc(C(F)(F)F)c3)CC2)ccc1-n1cnnn1	none
CC1=NN(c2ccccc2)C(=O)/C1=C\C=C1\N(C)c2ccccc2C1(C)C	D1 agonist 44.1, D1 antag -32.4
O=S(=O)(Nc1ccc(Cl)cc1)c1ccc(NS(=O)(=O)c2ccc3c(c2)OCCO3)cc1	D1 agonist 61
Cc1cc2c(s1)c1cnn(Cc3c(F)c(F)c(C)c(F)c3F)c(=O)c1n2C	none
Cc1ccc(CCNC(=O)C2CC(c3cccc(F)c3)=NO2)cc1 (stereo unspecified)	D1 antag -62
O=C(CCN=C1NS(=O)(=O)c2ccccc21)OCC(=O)c1ccccc1	none
Cc1cccc(C(=O)NC(NCCc2ccccc2)C(Cl)(Cl)Cl)c1 (stereo unspecified)	D1 antag -41
CCOc1ccc2nc(NC(=O)C(NS(=O)(=O)c3cccc4nsnc34)C(C)C)sc2c1 (stereo unspecified)	D1 antag -33.5
CC(Oc1ccccc1Cl)C(=O)Nc1ccc(S(=O)(=O)N2CCCC2)cc1 (stereo unspecified)	TRHR enhancer 34.5
CCCOc1ccc(CSC2=NCCN2)cc1[N+](=O)[O-]	none
O=C1S/C(=C\c2ccc(N3CCOCC3)o2)C(=O)N1c1ccccc1	D1 agonist 159.3, TRHR ag 63.4
CN(C)S(=O)(=O)c1ccc(S(=O)(=O)NCc2cccs2)cc1	none
N#CN=C(c1ccccc1)c1ccccc1	none
O=[N+]([O-])c1ccc(-n2ccnc2)cc1	D1 antag -38
Cc1cccc(C(=O)n2nc(-c3ccco3)nc2NCc2ccccc2)c1	none
COCC(=O)NNS(=O)(=O)c1ccccc1[N+](=O)[O-]	none
COc1ccccc1C(=O)NCCC(=O)N1CCN(c2ccccc2O)CC1	none
O=S(=O)(c1ccc2c(c1)OCCO2)N1CCN(S(=O)(=O)c2ccc3nc(Cl)c(Cl)nc3c2)CC1	none
CCOC(=O)C1CCN(C(=O)C2CCN(c3nnc(C)c4c(C)n(-c5ccccc5)nc34)CC2)CC1	none
CCc1ccc(-c2cn3c(n2)SCC3)cc1	D1 antag -86
CCOc1ccc(-c2c(C(=O)N/N=C/c3ccc(C)cc3)nnn2-c2nonc2N)cc1	D1 agonist 44
Cc1sc(C2C(C#N)=C(N)N(c3ccc(Cl)cc3)C3=C2C(=O)CCC3)cc1CN1CCOCC1 (stereo unspecified)	none
Cc1[nH]c2ccccc2c1CN1CCC(Cc2ccccc2)CC1	D1 agonist 90.1, D1 antag -62.5
COCCNC(=O)c1ccc(CN2CCC(Cc3ccccc3)CC2)cc1	D1 antag -30.5
COc1ccc(C(CNC(=O)c2ccc(OC)c(S(=O)(=O)N3CCCC3)c2)N2CCCC2)cc1 (stereo unspecified)	none
Cc1onc(-c2ccccc2)c1C(=O)OCC(=O)NC(C)c1ccc(Cl)cc1 (stereo unspecified)	D1 agonist 71 (no result: D1 PAM)
CSc1nc2ccc(S(=O)(=O)N3CCOCC3)cc2s1	none
Cc1cc(Cl)ccc1NC(=O)c1cccc(NC(=O)N2CCSc3ncccc32)c1	D1 antag -48.7
COc1cccc(/C=N/NC(=O)c2ccc(N(C)S(=O)(=O)c3ccccc3)cc2)c1OC	D1 antag -36
O=C(c1ccccc1)c1ccc(O)cc1O	D1 agonist 60
COc1ccccc1-c1c(C)nn2c(C)cc(C)nc12	D1 antag -36
Cc1ccc(NC(=O)CCCSc2nc3ccccc3[nH]2)cc1	D1 antag -33
COc1ccc(CCNC(=O)CSc2nnc(Cc3cccn3C)n2C)cc1OC	none
Cc1ccc(Cn2c(SCc3ccc(C(=O)N4CCCCCC4)cc3)nc3ccncc32)cc1	none
O=C(Nc1cccc(-n2cnnn2)c1)c1ccco1	D1 antag -57
Cc1csc(NC(=O)c2cccnc2)n1	D1 antag -36.1
Cc1cc(OCC(=O)Nc2cccc(S(=O)(=O)N3CCCCC3)c2)ccc1Cl	none
COCCCN1C(=O)C2C(C(=O)Nc3cccc(Cl)c3)C3C=CC2(O3)C1C(=O)NC1CCCCC1 (stereo unspecified)	none
Nc1c2c(nc3ccn(Cc4ccccc4)c(=O)c13)CCC2	none
CN(Cc1nc(Cc2ccccc2F)no1)Cc1cccc2ncccc12	D1 antag -40.3
O=C(Cn1c(=O)oc2cc(S(=O)(=O)N3CCCCC3)ccc21)NCc1ccc(Cl)cc1	none
Cc1ccccc1C1C(C#N)=C2N=C(N)c3c(sc4c3CCCCC4)N2C2=C1C(=O)CCC2 (stereo unspecified)	D1 antag -41.9
CCOc1ccc(CCNC(=O)COC(=O)c2ccc(S(=O)(=O)N3CCCC3)cc2)cc1OCC	D1 antag -38
CC(=O)Nc1ccc(S(=O)(=O)N2CCOCC2)cc1	none
Cc1[nH]nc(SCC(=O)NCc2ccc(F)cc2)c1[N+](=O)[O-]	D1 antag -40
CC(=O)c1ccc(NC(=O)c2cc3sccc3n2Cc2ccc(Cl)cc2)cc1	none
CCOC(=O)c1cc(C)n(CC2CCC(C(=O)Nc3cccc(Cl)c3)CC2)c1C (stereo unspecified)	none
O=C(Nc1ccccc1N1CCCC1)c1cc(Cl)ccc1Cl	none
Nc1nccnc1C(=O)OCC(=O)NCCc1ccc(Cl)cc1	D1 antag -46.5
Cc1nnsc1SC(C)C(=O)O (stereo unspecified)	D1 antag -50
CC(C)OCCCNC(=O)C(NS(=O)(=O)c1ccc2c(c1)c(=O)n(C)c(=O)n2C)c1ccccc1 (stereo unspecified)	D1 antag -43.9
COCCCNc1ccnc2c(Cl)cccc12	TRHR enhancer 36.8
COc1ccc(NC(=O)Nc2ccc3c(c2)N(C)C(=O)CS3)cc1OC	none
CC(=O)N1CCc2c(sc3c2c(=O)n(-c2ccccc2)c(=O)n3CC(=O)Nc2cccc(C)c2)C1	none
CCOc1ccccc1NC(=O)Cn1c(=O)n(-c2ccc(Cl)cc2)c(=O)c2oc3ccccc3c21	none
Oc1ccccc1C(=S)N1CCN(c2cccc(Cl)c2)CC1	D1 antag -39
CCOC(=O)N1CCC(NC(=O)c2ccc(CNS(=O)(=O)c3ccc(F)cc3)cc2)CC1	D1 antag -34.1
COc1ccccc1CNC(=O)[C@@H](NC(=O)C1CCN(C(=O)[C@@H]2CCCN2)CC1)C(C)C	none
COc1ccc2[nH]c3c(c2c1)CCN1C(=O)N([C@@H](C)C(=O)NCCc2ccc(F)cc2)C(=O)[C@]31C	D1 antag -85
O=c1c2cc3c(cc2n(Cc2cccc(Cl)c2)c(=O)n1Cc1nc(-c2ccccc2)no1)OCO3	D1 antag -52

Screening data deposited in PubChem BioAssay by National Center for Advancing Translational Sciences (NCATS).
